# Source: PubChem BioAssay
# FAS TE block: FAS thioesterase (human) inhibition; P49327; recombinant FAS-TE, OMFH fluorogenic substrate, fluorescence endpoint; inhibition, % at 15 µM; 360,000 tested, 0.67% active; AID 602261;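 active means compounds whose normalised, plate-corrected inhibition of enzyme fluorescence in the single-dose primary screen is 50% or more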;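 further: 0% = DMSO with enzyme and 100% = substrate without enzyme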
# ADAM10 inh: inhibits human ADAM10 | O14672 | recombinant ADAM10, EDANS/DABCYL FRET peptide cleavage, 3 h | inhibition, % at 7 µM | 370,000 tested, 0.62% active | AID 720582;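 active means inhibition above a per-campaign cutoff equal to the mean of compounds falling between control-based bounds plus 3 SD, cut at about 20% in these data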;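 further: 0% = DMSO wells while the 100% control is not disclosed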
# GRIN3A LBD mod: modulates the human NR3A ligand-binding domain | AID 1259313 | Tm shift relative to glycine control, % at 25 µM | 340,000 tested, 2.5% active | NR3A LBD differential scanning fluorimetry, Tm shift; 0% = protein alone, 100% = glycine-bound protein;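 active means melting temperature shift of at least 10% of the positive control shift, at one fixed dose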
# KLK7 zymogen act: activators of human kallikrein-7 zymogen | P49862 | purified proKLK7, EDANS-DABCYL substrate fluorescence; 100% is mature enzyme control, 0% vehicle | activation, % at 7 µM | 370,000 tested, 0.9% active | AID 652039;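 active means activation above the mean of all tested compounds plus 3 SD, computed per campaign excluding outliers beyond control limits, cut at about 13% in these data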
# Target sequence (P49862 whole entry, looked up): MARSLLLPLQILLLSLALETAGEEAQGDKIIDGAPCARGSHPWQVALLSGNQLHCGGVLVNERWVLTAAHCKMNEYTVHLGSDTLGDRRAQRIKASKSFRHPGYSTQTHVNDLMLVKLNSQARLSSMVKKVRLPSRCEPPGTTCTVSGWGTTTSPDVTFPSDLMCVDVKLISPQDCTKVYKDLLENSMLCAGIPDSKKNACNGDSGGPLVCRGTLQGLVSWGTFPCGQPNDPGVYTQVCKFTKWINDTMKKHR
# ADAM17 inh: inhibitors of human ADAM17; inhibition, % at 6.95 µM; P78536; AID 720648; recombinant ADAM17, EDANS/DABCYL FRET peptide cleavage; 370,000 tested, 0.83% active;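 active means inhibition above the mean of compounds lying between control limits plus 3 SD, set per campaign, cut at about 8.5% in these data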;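 further: 0% = DMSO-only wells as the low control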
# proKLK7 act conf: proKLK7 activation, confirmation; shares compounds with KLK7 zymogen act; AID 686949; 3,200 tested, 68% active; activation, % at 7 µM; purified proKLK7, EDANS-DABCYL substrate fluorescence; scaled: vehicle 0, mature enzyme 100;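 active means activation, as change over the incubation, above the mean of all tested compounds plus 3 SD, cut at about 13% in these data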
# EDANS interfere: counter-screen for kallikrein-7 activators: EDANS-DABCYL optical interference; activation, % at 7 µM; 3,200 tested, 80% active; EDANS-DABCYL substrate fluorescence interference, no enzyme, 4 h; solvent 0%, active enzyme control 100%; shares compounds with KLK7 zymogen act; AID 686952;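 active means activation above the all-compound mean plus 3 SD, ignoring values outside control-based bounds, cut at about 4.8% in these data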;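 further: value is the 4 h activation minus the activation read at time zero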
# K7 EDANS ctr: EDANS fluorescence interference in dose response, no enzyme | shares compounds with KLK7 zymogen act | EDANS-DABCYL peptide fluorescence interference | EC50, µM | 250 tested, 20% active;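 active means compounds that raise the fluorescence signal in this interference counterscreen, with EC50 at or below 10 µM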;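 further: intact quenched peptide substrate alone read at 355 nm excitation and 520 nm emission; signal is fluorescence gain from T0 to T4 after four hours at room temperature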
# The depositor's hits bear a star; i = inactive; · = no result shown. Rows were chosen to be rich in hits. Some 4.6% of all compounds tested hit in one or more screens of this group.
SMILES,FAS TE block,ADAM10 inh,GRIN3A LBD mod,KLK7 zymogen act,ADAM17 inh,proKLK7 act conf,EDANS interfere,others
COC(=O)[C@H]1C[C@@]2(n3ccc4ccccc43)c3ccccc3N[C@H]2N1,·,-8,·,0,-6,·,·,
Clc1ccc(-c2cnc3cccnn23)cc1,-2,i,·,32*,-265,37*,22*,K7 EDANS ctr=>70
CN(C)CC(=O)N[C@H]1C[C@@H]2O[C@H](CO)CC[C@@H]2O[C@@H]1CCc1ccc(-c2ccc(F)cc2)cc1,·,-5,·,0,-4,·,·,
COCc1[nH]nc2c1C(c1ccc(Br)cc1)N(Cc1ccccc1)C2=O (stereo unspecified),·,4,·,0,1,·,·,
NC(=O)CSc1nnc(COc2cccc3ccccc23)o1,1,-4,-1,0,1,·,·,
O=c1cc(-c2ccccc2Cl)oc2c(NS(=O)(=O)c3ccccc3C(F)(F)F)ccc(O)c12,36,13,2,0,7,·,·,
N=c1c2c(-c3ccccc3)c(-c3ccccc3)n(Cc3ccccc3)c2ncn1C1CCOCC1,·,-5,·,0,-6,·,·,
NC(=O)c1ncn([C@@H]2O[C@H](C(=O)N[C@H](Cc3c[nH]c4ccccc34)C(=O)N3CCN(C(=O)N4CCOCC4)CC3)[C@@H](O)[C@H]2O)n1,·,-13,·,1,-6,·,·,
Cc1cc(C)c2c(N)c(C(=O)Nc3ccccc3F)sc2n1,-1,-476,2,23*,-194,-14,-14,
C=C(C)Cn1c2ccc(NC(=O)NCC)cc2c(=O)n1C,-8,i,·,39*,i,53*,58*,
Cc1cccc(C(=O)N[C@@H]2CC[C@@]34CCCN3C(=O)CCC[C@H]4[C@H]2C)c1,·,-1,·,·,-2,·,·,
Cc1ccccc1-n1c(=O)c(C#N)cc2c(=O)n3ccccc3nc21,-5,i,1,13*,i,71*,73*,
COc1cccc(C(=O)Nc2ccc(NC(=O)C3CCCCC3)nc2)c1,3,-5,-5,0,4,·,·,
CCCn1c(-c2ccc[nH]c2=O)nc2cc(C)c(C)cc21,-6,i,1,18*,-436,38*,41*,
CC(=O)NC(c1cccc([N+](=O)[O-])c1)c1ccc2cccnc2c1O (stereo unspecified),21,9,0,0,2,·,·,
O=C(CCN1CCN(CCO)CC1)Nc1ccc(OCc2ccccc2)cc1,-7,-2,1,0,0,·,·,
COc1ccc2cc(C3=CCCCC3)ncc2c1,5,i,1,19*,-115,7,5.3*,
COc1ccccc1N(C)S(=O)(=O)c1ccc(C(=O)Nc2ccc(C(N)=O)cc2)cc1,1,-2,-7,24*,-1,22*,3,K7 EDANS ctr=i
O=C(CSc1nnc(-c2cccnc2)n1Cc1ccco1)Nc1cc(Cl)ccc1F,·,4,·,0,3,·,·,
O=c1cc(CN2CCOCC2)c2cc(Cl)c(O)cc2o1,-5,i,-1,54*,i,63*,77*,
O=C(CN1C(=O)NC2(CCCCC2)C1=O)Oc1ccc2ccc(=O)oc2c1,4,i,0,127*,i,62*,65*,
COc1cc(/C=C2\SC(=Nc3ccc(O)cc3)NC2=O)cc(OC)c1OC,·,-3,-5,0,-7,·,·,
COc1cccc(CNC(=O)CCCN2C(=O)COc3ccc(C)cc32)c1OC,·,-8,·,0,3,·,·,
CC(=O)c1c[nH]c(C(=O)NCC2CCCO2)c1 (stereo unspecified),-5,-6,-2,40*,-2,0,0,
CN1C(=O)c2cccc3c(S(=O)(=O)NCc4ccco4)ccc1c23,-10,i,3,21*,-235,14*,14*,
SMILES,FAS TE block,ADAM10 inh,GRIN3A LBD mod,KLK7 zymogen act,ADAM17 inh,proKLK7 act conf,EDANS interfere,others
CCN1C(=O)N(C(C)=O)[C@@H]2C[C@H](C(=O)N3CCCC3)[C@H](C)[C@H](c3ccccc3)C[C@@H]21,·,-14,·,0,-1,·,·,
CCN(CC)C(=O)c1cc2c(=O)n3cccc(C)c3nc2s1,-12,i,-2,20*,i,13*,15*,
O=C(CC1CCCC1)N[C@H](C(=O)N1CCC[C@H]1C(=O)NC1CCCC1)C1CCCCC1,·,2,·,0,4,·,·,
COc1ccc(OC)c(/C=N\NC(=O)c2c(C)nc3cc(C)ccn23)c1,-3,i,0,16*,-481,24*,-10,K7 EDANS ctr=>70
CCOC(=O)c1[nH]c2cc3c(cc2c1NC(=O)CN1CCN(CCO)CC1)OCO3,-4,i,0,49*,i,26*,29*,
O=C(c1cnn2c(C(F)(F)F)cc(-c3ccccc3)nc12)N1CCCc2ccccc21,-8,-8,-1,0,-4,·,·,
Cc1nc2sc(C(=O)NCc3ccncc3)c(N)c2c(C)c1Cl,·,-16,·,1,-6,·,·,
COC(=O)C1=C(C)N(Cc2ccccc2)C(=O)/C1=C\c1ccco1,4,2,-1,0,-5,·,·,
Cc1ccc([C@@H]2C3COCC=C3C(C#N)=C(N)C2(C#N)C#N)o1 (stereo partly specified),-4,-165,1,13*,-63,53*,50*,
CCn1ccnc1CN1CCCC(C(=O)c2ccc3cc(OC)ccc3c2)C1 (stereo unspecified),2,-376,-3,36*,-145,-3,-6,
O=C1c2ccccc2NC(c2ccc(-c3cccs3)o2)N1O (stereo unspecified),-2,i,-2,19*,-389,6,7.4*,
CNC(=O)c1c[nH]c2ccc(S(=O)(=O)Nc3ccccc3F)cc2c1=O,-7,-12,-1,-1,-3,·,·,
COc1ccc(S[C@]2(C(=O)NC(C)C)CC(=O)N[C@@H]2c2ccc(OC)cc2)cc1,·,-4,·,0,-2,·,·,
Cc1c(C)c2c(OCC(=O)N[C@@H](C)C(=O)O)cc3c(c2oc1=O)CCC(C)(C)O3,-2,i,-1,31*,i,72*,69*,
CCOc1ccc(-c2cc(C(=O)O)c3ccccc3n2)cc1,-3,i,-1,33*,i,60*,69*,
O=C(Oc1coc(CSc2ncccn2)cc1=O)c1ccc([N+](=O)[O-])cc1,·,-50,·,·,-3,·,·,
Cc1cc(=O)n2c3c(c4c(cc13)c(CN(C)C)cc(=O)n4C)OC2,-4,-197,-3,30*,-51,15*,17*,
